Activity calls are given as the source filed them.
Legend:
[1] = binders of probe aFSTL3 on microarray, primary screen, stem cell growth factor project, biochemical, small-molecule microarray, fluorescence 635/667 (AID 1064); details: higher = more signal;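 note: measures binding of the biotinylated anti-FSTL3 antibody to printed compounds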
[2] = binders from COS7 lysate, DM2A8 probe, primary screen, torsin A project, cell lysate, small-molecule microarray, fluorescence 635/667 (AID 1065); details: higher = more signal, COS7 lysate expressing mutant human TOR1A
[3] = binders of probe aFGF2 on microarray, primary screen, stem cell growth factor project, biochemical, small-molecule microarray, fluorescence 635/667 (AID 1067); details: higher = more signal;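 note: measures binding of biotinylated aFGF2 protein to printed compounds on slides; z-score merges feature fluorescence and signal-to-noise across triplicate slides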
[4] = binders of probe aFGF10 on microarray, primary screen, stem cell growth factor project, biochemical, small-molecule microarray, fluorescence 635/667 (AID 1071); details: higher = more signal;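 note: score merges 667 nm spot intensity and signal to noise from triplicate slides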
[5] = target: Neurogenic locus notch homolog protein 2 (Homo sapiens) (UniProt Q04721); assay: Notch2 binders on small-molecule microarrays, primary screen, biochemical, small-molecule microarray, 635 nm fluorescence, stem cell growth factors (AID 1073); details: Notch2 binding, higher = more signal
Chain of Neurogenic locus notch homolog protein 2 (Homo sapiens) (Q04721 whole entry, looked up, canonical isoform): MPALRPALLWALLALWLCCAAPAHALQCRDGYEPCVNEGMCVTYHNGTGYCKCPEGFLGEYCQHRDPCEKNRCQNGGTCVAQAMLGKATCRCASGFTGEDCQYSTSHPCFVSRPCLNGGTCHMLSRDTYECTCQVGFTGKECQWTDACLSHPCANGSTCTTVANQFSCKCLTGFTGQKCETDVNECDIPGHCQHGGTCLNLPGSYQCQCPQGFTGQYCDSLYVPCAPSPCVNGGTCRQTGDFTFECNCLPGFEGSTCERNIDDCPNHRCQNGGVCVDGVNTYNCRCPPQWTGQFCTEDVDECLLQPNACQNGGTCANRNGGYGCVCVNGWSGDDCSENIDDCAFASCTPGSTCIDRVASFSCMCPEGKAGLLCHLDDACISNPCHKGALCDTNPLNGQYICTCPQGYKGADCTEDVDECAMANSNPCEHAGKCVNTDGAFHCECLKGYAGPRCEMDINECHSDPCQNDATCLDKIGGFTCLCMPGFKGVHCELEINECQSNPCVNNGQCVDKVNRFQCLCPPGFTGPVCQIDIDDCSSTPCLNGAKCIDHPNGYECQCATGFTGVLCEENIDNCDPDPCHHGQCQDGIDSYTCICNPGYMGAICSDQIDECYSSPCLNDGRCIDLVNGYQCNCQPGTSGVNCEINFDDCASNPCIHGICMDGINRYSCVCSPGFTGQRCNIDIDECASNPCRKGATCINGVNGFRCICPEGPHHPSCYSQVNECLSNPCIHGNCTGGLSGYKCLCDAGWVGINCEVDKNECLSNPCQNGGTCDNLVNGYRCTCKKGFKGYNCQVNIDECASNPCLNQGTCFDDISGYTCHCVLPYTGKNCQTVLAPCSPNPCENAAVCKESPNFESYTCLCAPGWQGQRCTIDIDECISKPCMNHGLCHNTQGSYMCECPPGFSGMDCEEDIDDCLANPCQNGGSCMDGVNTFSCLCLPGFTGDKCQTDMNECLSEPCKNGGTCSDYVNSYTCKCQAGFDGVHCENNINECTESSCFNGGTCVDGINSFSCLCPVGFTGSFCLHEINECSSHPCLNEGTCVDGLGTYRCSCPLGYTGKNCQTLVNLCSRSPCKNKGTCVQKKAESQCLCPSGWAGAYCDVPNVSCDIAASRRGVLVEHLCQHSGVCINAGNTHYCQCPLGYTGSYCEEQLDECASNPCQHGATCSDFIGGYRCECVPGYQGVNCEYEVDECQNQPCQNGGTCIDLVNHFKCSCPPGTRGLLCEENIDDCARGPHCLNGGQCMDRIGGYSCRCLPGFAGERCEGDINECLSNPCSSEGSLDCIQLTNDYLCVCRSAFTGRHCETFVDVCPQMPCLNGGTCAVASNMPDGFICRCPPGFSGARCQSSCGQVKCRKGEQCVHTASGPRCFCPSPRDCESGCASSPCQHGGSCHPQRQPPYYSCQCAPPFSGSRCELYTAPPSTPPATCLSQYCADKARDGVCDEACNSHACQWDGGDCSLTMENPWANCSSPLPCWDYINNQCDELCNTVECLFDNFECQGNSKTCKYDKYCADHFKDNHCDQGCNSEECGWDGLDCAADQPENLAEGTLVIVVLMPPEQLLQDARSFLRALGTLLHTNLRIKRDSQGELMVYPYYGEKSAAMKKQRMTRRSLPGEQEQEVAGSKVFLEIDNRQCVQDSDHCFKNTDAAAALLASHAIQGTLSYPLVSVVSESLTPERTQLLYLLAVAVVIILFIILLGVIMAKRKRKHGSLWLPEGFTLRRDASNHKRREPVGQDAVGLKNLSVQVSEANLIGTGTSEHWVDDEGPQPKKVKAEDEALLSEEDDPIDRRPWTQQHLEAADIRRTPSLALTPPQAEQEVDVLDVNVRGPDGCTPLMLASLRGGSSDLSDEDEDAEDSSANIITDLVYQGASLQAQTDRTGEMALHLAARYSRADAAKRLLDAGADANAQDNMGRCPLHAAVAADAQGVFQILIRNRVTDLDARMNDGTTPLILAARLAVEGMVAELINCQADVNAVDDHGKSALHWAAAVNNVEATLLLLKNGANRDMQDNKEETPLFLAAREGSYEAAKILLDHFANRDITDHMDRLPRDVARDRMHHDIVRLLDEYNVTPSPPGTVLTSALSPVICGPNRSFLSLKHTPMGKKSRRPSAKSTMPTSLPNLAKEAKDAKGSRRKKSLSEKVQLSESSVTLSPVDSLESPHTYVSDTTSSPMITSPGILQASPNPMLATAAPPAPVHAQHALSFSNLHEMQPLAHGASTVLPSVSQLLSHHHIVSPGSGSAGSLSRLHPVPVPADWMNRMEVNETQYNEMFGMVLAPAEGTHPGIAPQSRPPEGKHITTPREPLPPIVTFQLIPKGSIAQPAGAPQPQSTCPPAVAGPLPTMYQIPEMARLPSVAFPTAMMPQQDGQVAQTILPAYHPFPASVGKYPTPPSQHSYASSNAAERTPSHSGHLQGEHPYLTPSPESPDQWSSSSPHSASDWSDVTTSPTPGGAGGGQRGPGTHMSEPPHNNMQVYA

[6] = target: Pro-neuregulin-1, membrane-bound isoform (Homo sapiens) (UniProt Q02297); assay: NRG1 binders on small-molecule microarrays, primary screen, psychiatric disease protein project, biochemical, small-molecule microarray, fluorescence 635/667 (AID 1075); details: NRG1 binding, 635 nm fluorescence, higher = more signal;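 note: score combines 667 nm spot fluorescence with signal to noise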
Chain of Pro-neuregulin-1, membrane-bound isoform (Homo sapiens) (Q02297 whole entry, looked up, the tested form may be a part, canonical isoform): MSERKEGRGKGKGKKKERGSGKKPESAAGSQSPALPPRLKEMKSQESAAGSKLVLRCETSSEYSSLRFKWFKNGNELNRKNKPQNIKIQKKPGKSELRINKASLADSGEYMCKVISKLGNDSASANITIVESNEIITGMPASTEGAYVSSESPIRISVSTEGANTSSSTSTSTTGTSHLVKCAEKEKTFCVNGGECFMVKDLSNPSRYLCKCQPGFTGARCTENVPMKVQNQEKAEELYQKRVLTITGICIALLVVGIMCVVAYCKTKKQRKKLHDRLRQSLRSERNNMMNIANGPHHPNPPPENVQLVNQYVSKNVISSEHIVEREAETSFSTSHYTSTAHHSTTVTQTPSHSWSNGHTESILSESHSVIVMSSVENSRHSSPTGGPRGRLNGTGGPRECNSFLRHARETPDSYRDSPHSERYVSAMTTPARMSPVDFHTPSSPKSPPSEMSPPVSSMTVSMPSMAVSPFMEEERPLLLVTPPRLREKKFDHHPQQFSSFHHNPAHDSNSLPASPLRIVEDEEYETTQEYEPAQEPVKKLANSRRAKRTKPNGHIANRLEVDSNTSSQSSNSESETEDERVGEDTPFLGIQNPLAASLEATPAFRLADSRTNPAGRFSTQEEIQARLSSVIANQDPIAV

[7] = tested on: Neuregulin-1 EGF-like domain; assay: binders of neuregulin-1 EGF-like domain, primary screen, biochemical, small-molecule microarray, 635 nm fluorescence (AID 1081); details: small-molecule microarray binding, higher = more signal;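 note: binding of the protein to compounds printed on small-molecule microarray slides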
[8] = FRG1 promoter luciferase signal modulators, primary screen, FRG1 inhibition for FSHD, cell-based, C2C12 myotubes, firefly/Renilla luciferase, luminescence (AID 1084); details: higher = more signal, called active from +8 up or from −8 down
[9] = binders of probe aFST on microarray, primary screen, stem cell growth factor project, biochemical, small-molecule microarray, fluorescence 635/667 (AID 1086); details: higher = more signal;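 note: score merges 667 nm fluorescence with signal-to-noise of each printed compound spot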
[10] = binders of probe aHhip on microarray, primary screen, stem cell growth factor project, biochemical, small-molecule microarray, fluorescence 635/667 (AID 1087); details: higher = more signal;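 note: score merges spot fluorescence at 667nm with spot signal to noise ratio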

SMILES	composite z-score [1]	composite z-score [2]	composite z-score [3]	composite z-score [4]	composite z-score [5]	composite z-score [6]	composite z-score [7]	z-score [8]	composite z-score [9]	composite z-score [10]
CC(C)OC(=O)C=C1C[C@@H](c2ccc(C(F)(F)F)cc2)O[C@@H](c2ccc(C(F)(F)F)cc2)O1	-0.187	1.92	-0.0288	0.891	-0.316	1.08	1	0.337 (inactive)	0.0006	-0.214
CCOC(=O)C1=CC[C@@H](c2cccc(Cl)c2)N(S(=O)(=O)c2ccc(C)cc2)C1	0.432	0.627	0.067	0.336	0.0142	1.31	1.2	-2.76 (inactive)	0.329	-0.0994
COCCOC(=O)N1C(=O)[C@@]2(c3cc(C#Cc4ccc(OC)cc4)ccc31)[C@H](C(=O)Nc1nc3ccccc3s1)[C@H]1C(=O)O[C@H](c3ccccc3)[C@H](c3ccccc3)N1[C@@H]2c1ccc(OCCO)cc1	-0.51	0.661	-0.0569	0.784	1.21	0.138	1.11	4.61 (inactive)	0.632	-0.0618
COc1ccc([Si](C)(C)[C@@H]2[C@@H](CC(=O)N(CCO)Cc3ccccc3)O[C@]3(C(=O)N(Cc4cccc(N5CCOC5=O)c4)c4ccccc43)[C@H]2C)cc1	-0.0388	1.02	-0.117	0.476	0.0505	1.1	1.12	-0.819 (inactive)	-0.0988	-0.248
CN(C)C(=O)[C@@]1(CCS(=O)(=O)c2ccccc2)N=C(c2ccc(OCCCO)cc2)O[C@H]1c1ccccc1	-0.0356	0.79	0.163	0.746	1.35	2.13	1.34	-0.522 (inactive)	1.52	0.0401
CCCCN1CC=CC23O[C@@H]4/C=C\CCC(C)OC(=O)C4[C@H]2C(=O)N(C(CO)C(C)C)[C@@H]3C1=O (stereo not given in full)	-0.513	0.642	-0.0976	0.291	-0.358	0.362	1.45	-0.095 (inactive)	-0.19	-0.201
CCOC(=O)C[C@H]1[C@H](OC(=O)Cc2ccc3c(c2)OCO3)[C@@H](NC(=O)CC(C)C)c2cc(OCCCO)ccc2N1C(=O)Cc1ccc(OC)cc1	-0.244	0.0682	-0.114	0.103	-0.0727	-0.308	0.258	-2.61 (inactive)	-0.207	-0.245
C=CCNC(=O)[C@H]1[C@@H]2C(=O)O[C@@H](c3ccccc3)[C@@H](c3ccccc3)N2[C@@H](c2ccc(O)cc2)[C@]12C(=O)Nc1ccc(C#CC3(O)CCCCCC3)cc12	0.0935	1.01	-0.0293	0.254	-0.459	0.865	0.718	-0.246 (inactive)	0.168	0.312
C=CCC(OC(C)=O)[C@@H]1[C@@H](N(Cc2cc3ccccc3o2)C(=O)c2ccc(-c3ccccc3)cc2)c2cc(OCCCO)ccc2N1C(=O)c1ccc2ccccc2c1 (stereo not given in full)	-0.0256	-0.262	0.0405	-0.0863	0.251	0.0445	-0.341	-3.52 (inactive)	0.679	-0.214
C=CCC(OC(C)=O)[C@@H]1[C@@H](N(Cc2cc3ccccc3o2)C(=O)Cc2ccc(F)cc2)c2cc(OCCCO)ccc2N1C(=O)c1ccc2ccccc2c1 (stereo not given in full)	-0.0245	-0.186	-0.116	-0.121	-0.367	-0.32	-0.432	-1.92 (inactive)	0.45	-0.0994
COc1ccccc1CN1C(=O)c2ccccc2[C@](Cc2ccccc2I)(C(=O)NCC(F)(F)F)[C@@H]1c1ccc(CO)cc1	0.164	0.847	-0.0454	1.21	0.981	1.51	1.36	-0.719 (inactive)	1.37	0.0373
CCCCCCCCCCC(O)C1C=CC2C(=O)N(C)C(=O)C2N1NC(=O)OC(C)(C)C (stereo not given)	-0.318	-0.127	-0.0272	-0.293	0.228	1.03	0.465	-0.218 (inactive)	0.0478	-0.212
O=C1O[C@@H](c2ccccc2)[C@@H](c2ccccc2)N2[C@@H](c3ccc(O)cc3)[C@]3(C(=O)Nc4ccc(C#CC5(O)CCCCCC5)cc43)[C@@H](C(=O)NC[C@H](O)c3ccccc3)[C@H]12	0.107	-0.363	-0.0255	0.753	-0.226	1.02	0.538	0.106 (inactive)	-0.405	-0.236
C=CC[C@]1(C(=O)O)COC(c2ccc(OCCCO)cc2)=N1	-0.151	0.273	-0.0538	-0.114	0.675	1.79	1.07	0.519 (inactive)	0.403	-0.249
CC(CO)N1C(=O)[C@@H]2[C@H]3C(=O)OCC=C[C@H]3OC23C=CCN(Cc2ccccc2)C(=O)[C@@H]13 (stereo not given in full)	0.0457	-0.31	-0.166	-0.166	-0.374	-0.622	0.307	-0.282 (inactive)	-0.531	0.12
COCCOC(=O)N1C(=O)[C@@]2(c3ccccc31)[C@H](C(=O)N1CCN(c3ncccn3)CC1)[C@H]1C(=O)O[C@H](c3ccccc3)[C@H](c3ccccc3)N1[C@@H]2c1ccc(O)cc1	0.149	0.0128	-0.0136	0.879	0.186	1.36	0.335	-0.79 (inactive)	-0.0574	0.0523
C=CCC(OC(C)=O)[C@@H]1[C@@H](N(Cc2cccc3ccccc23)C(=O)Cc2ccc(OC)cc2)c2cc(OCCCO)ccc2N1C(=O)c1ccc2ccccc2n1 (stereo not given in full)	-0.192	0.0233	0.0437	0.11	-0.263	0.836	0.154	-1.76 (inactive)	0.153	-0.152
O=C1C2C=CC(C(O)c3ccccc3)N(Nc3ccccc3F)C2C(=O)N1c1ccccc1 (stereo not given)	-0.283	0.932	0.0248	0.373	0.99	0.801	0.834	-2.14 (inactive)	0.444	-0.191
C=CCOC(=O)[C@H]1[C@@H]2C(=O)O[C@@H](c3ccccc3)[C@@H](c3ccccc3)N2[C@@H](c2ccc(OCCOC(=O)[C@@H]3C[C@@H]4C(=O)N[C@@H](CCCCN(C)C)C(=O)N4[C@@H]3c3ccc(O)cc3)cc2)[C@]12C(=O)Nc1ccccc12	-0.0613	0.639	-0.113	0.389	0.69	0.965	1.26	0.585 (inactive)	0.29	0.0623
COc1ccc(C(O)C2C=CC3C(=O)N(c4ccccc4)C(=O)C3N2Nc2ccc([N+](=O)[O-])cc2)cc1 (stereo not given)	0.928	-0.0823	0.25	0.935	1.64	0.546	1.16	-1 (inactive)	1.18	-0.149
C=CCC(OC(C)=O)[C@@H]1[C@@H](N(Cc2cccc3ccccc23)C(=O)Cc2ccc(F)cc2)c2cc(OCCCO)ccc2N1C(=O)c1ccc2ccccc2n1 (stereo not given in full)	0.258	-0.0938	0.0631	0.0908	0.179	0.0429	-0.429	-1.11 (inactive)	0.382	0.347
C=C(C)[C@@H]1CC=C(C(O)C2C=CC3C(=O)N(c4ccccc4)C(=O)C3N2Nc2ccccc2F)CC1 (stereo not given in full)	0.264	0.0754	0.195	0.825	1.63	1.94	1.22	-1.51 (inactive)	1.84	0.18
CCOC(=O)C[C@H]1[C@H](OC(=O)Cc2ccc3c(c2)OCO3)[C@@H](NC(=O)Cc2ccc(OC)cc2)c2cc(OCCCO)ccc2N1C(=O)c1ccc2ccccc2n1	-0.362	0.401	-0.104	0.466	0.255	0.371	0.752	-3.56 (inactive)	0.103	-0.274
COc1ccc([Si](C)(C)[C@@H]2[C@@H](CCO)O[C@]3(C(=O)N(Cc4ccc(N5CCCCC5=O)cc4)c4ccccc43)[C@H]2C)cc1	-0.343	0.299	0.0344	0.913	0.0177	0.919	1.15	-4.78 (inactive)	0.203	0.0373
C=CCNC(=O)[C@@H]1[C@H]2C(=O)O[C@H](c3ccccc3)[C@H](c3ccccc3)N2[C@H](c2ccc(O)cc2)[C@@]12C(=O)N(C(=O)OCCOC)c1ccc(C#CC3(O)CCCCCC3)cc12	0.564	-0.548	-0.176	-1.52	-2.26	-0.712	-0.895	-0.659 (inactive)	-1.19	-0.312
Cc1ccc(S[C@]2(C(=O)O)CC(=O)N(C3Cc4ccccc4C3)[C@@H]2c2ccc(CO)cc2)cc1	0.377	0.477	0.0015	-0.179	-0.267	0.915	0.184	0.177 (inactive)	-0.117	-0.134
CC(C)(C)OC(=O)CC[C@]1(C(=O)NCc2ccccc2)N=C(c2ccc(OCCCO)cc2)O[C@H]1c1ccccc1CN=[N+]=[N-]	-0.0386	0.357	0.119	0.618	1.55	1.22	1.31	-2.07 (inactive)	1.48	-0.0296
CC(C)C[C@@H]1NC(=O)[C@@H]2C[C@H](C(=O)NCCCCN(C)C)[C@H](c3cccc(OCCO)c3)N2C1=O	0.0116	1.47	-0.143	-0.242	-0.416	0.204	1.19	6.17 (inactive)	-0.612	-0.192
